Potency and activity change, negative = inhibition data for 10 compounds are collected here from PubChem BioAssay (NCATS).

The subject of one assay is Tov112D. Description: Primary qHTS to identify gynecologic anti-cancer compounds using libraries of approved drugs and bioactive compounds (AID 1345084). Note: nearly all actives have a fitted effect of over 55% in size. Conditions: Gynecologic cancer cell panel viability, ATPlite luminescence, 48 h; series mostly up to 57.5 µM. The gist of the method:
(§1)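 Cytotoxicity screen measuring ATP content by luciferase luminescence. Each compound is applied at five concentrations for 48 h at 37 C with 5% CO2.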
For orientation: In qHTS, concentration-response curves come from the screen itself.

A short description of assay [1]: qHTS assay to identify inhibitors of the type 1 interferon - major histocompatibility complex class I in skeletal muscle: Counter screen cell viability and HiBit confirmation (AID 1347412). For all read-outs here: nearly all actives have a fitted effect of over 60% in size. Conditions: iHSKM muscle cells + IFN-b, HiBiT or CellTiter-Glo, 24 h; for activity change, negative = inhibition: at 45.9 µM (top of the series). The essentials: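 Duplicate plates, pinned identically: one read for HiBiT-tagged endogenous HLA-B luminescence, the other for ATP-content viability via CellTiter Glo. Cells were genome-engineered human myoblasts given 4 ng/ml IFN-b; compounds 12-pt, 1:3 from 46 uM final; 24 hr exposure.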

In a further assay the test system is Tov-21-G. Description: Primary qHTS to identify gynecologic anti-cancer compounds using libraries of approved drugs and bioactive compounds (AID 1345084). Note: nearly all actives have a fitted effect of over 55% in size. The conditions noted are these: Gynecologic cancer cell panel viability, ATPlite luminescence, 48 h; series mostly up to 57.5 µM. The gist of the method: as §1

The structures appear in SMILES notation. Records with an inconclusive call do not appear. Values without a mark were called inactive. Activity calls are given as the source filed them. Calls come from the whole dose curve; as a rule, active = well fitted curve in the direction sought with a large enough effect; inconclusive = small, poorly fitted or top-dose-only effect, or another doubt; inactive = no such curve, though single readings can be large; an effect the other way counts as inactive or inconclusive.
% is set by controls: 0 for no effect and ±100 for the full control effect; potency is the fitted concentration of half-maximal effect.

As to `O=C(CCCCCCC(=O)Nc1ccc([C@H]2O[C@@H](CSc3nc(-c4ccccc4)c(-c4ccccc4)o3)C[C@@H](c3ccc(CO)cc3)O2)cc1)NO`, in the assay with Tov112D, the Potency result is “inactive”.

`COC(=O)Nc1nc2ccc(C(=O)c3ccc(F)cc3)cc2[nH]1`: the Potency in the assay with Tov112D is 3.55 µM (active). The activity change, negative = inhibition in assay [1] (Viability) was -28.8%.

Regarding `N#CCNC(=O)c1ccc(-c2ccnc(Nc3ccc(N4CCOCC4)cc3)n2)cc1`, the Potency in the assay on Tov-21-G was 14.1 µM (active); in assay [1] (HiBiT) it was 4.43 µM (active). The Potency entry with Tov112D was “inactive”. Moreover, the activity change, negative = inhibition in assay [1] (Viability) is -6.53%.

Regarding `CC(C)c1cnn2c(NCc3ccccc3)cc(N[C@@H](CO)[C@H](O)CO)nc12`, the Potency with Tov-21-G is 1.58 µM (active); in the assay with Tov112D it was 3.16 µM (active); in assay [1] (HiBiT) it was 0.157 µM (active). The activity change, negative = inhibition in assay [1] (Viability) is 18.9%.

Regarding `Cc1cc(Nc2cc(CN3CCOCC3)c3nc(C)c(Cc4ccc(Cl)cc4F)n3n2)n[nH]1`, in the assay with Tov112D, the Potency entry was “inactive”. In addition, in assay [1] (HiBiT), the Potency is 3.52 µM (active).

For `NC1(Cc2ccc(Cl)cc2)CCN(c2ncnc3[nH]ccc23)CC1`, in the assay on Tov112D, the Potency result is “inactive”.

As to `CNC(=O)c1cc(Oc2ccc(NC(=O)Nc3cc(C(C)(C)C)nn3-c3ccc4ncccc4c3)c(F)c2)ccn1`, the Potency in the assay on Tov-21-G was 28.2 µM (active); in assay [1] (HiBiT), 3.94 µM (active). The activity change, negative = inhibition in assay [1] (Viability) was 26.8%.

Turning to `CN1CCN(Cc2ccc(NC(=O)Nc3ccc(Oc4cc(NC(=O)C5CC5)ncn4)cc3)cc2C(F)(F)F)CC1`, the Potency was 0.708 µM (active) in the assay with Tov112D and 0.442 µM (active) in assay [1] (HiBiT). The activity change, negative = inhibition in assay [1] (Viability) was 13.9%.

In the case of `Nc1ncnc2c1c(-c1cnc3[nH]ccc3c1)nn2C1CCCC1`, the Potency is 6.31 µM (active) in the assay on Tov-21-G, 5.01 µM (active) with Tov112D and 2.22 µM (active) in assay [1] (HiBiT).

With `COc1cc2c(Oc3ccc4[nH]c(C)cc4c3F)ncnc2cc1OCCCN1CCCC1`, the Potency in the assay on Tov112D is 12.6 µM (active); in assay [1] (HiBiT) it was 19.8 µM (active); in assay [1] (Viability), 19.8 µM (active).
